From PubChem BioAssay (NCATS)
Records with an inconclusive call do not appear. A call without a number means that no potency is given here. The source made the active and inactive calls. The call rests on the fitted dose curve; in most records, active means well fitted inhibition curve with a large enough effect; inconclusive means small, poorly fitted or top-dose-only effect; inactive means flat fitted curve, though single readings scatter.

test: qHTS for Inhibitors of Plasmodium falciparum (7G8) proliferation (AID 504316); further: nearly all actives have a fitted effect of over 65% in size; conditions: P. falciparum 7G8 in erythrocytes, SYBR Green DNA, 72 h; series mostly up to 6.7 µM
From the text: Plasmodium falciparum is a virulent malarial parasite that kills 1-2 million people worldwide each year. Malaria not only inflicts tremendous suffering and morbidity on the human population, but has dramatically influenced the course of civilization with profound sociological and economic implications (Shah, S. 2010). Transmitted by mosquitoes, the sporozoite form of the parasite enters the blood stream to infect hepatocytes, where they become merozoites that infect red blood cells (erythrocytes). Within erythrocytes, merozoites begin a […] cycle of growth and division, after which the parasite is released to infect new red blood cells. Gametocytes, which form within erythrocytes as well, circulate in the bloodstream and are ingested by the mosquito, thereby completing the life cycle (see CDC website). To profile malarial lines for differential chemical responses and to identify inhibitors of malarial growth, an assay that measures P. falciparum growth and replication within erythrocytes was employed. This assay uses a DNA binding fluorescent dye (SYBR Green) to detect parasite DNA following cell lysis. Because mature erythrocytes lack DNA, only Plasmodium-derived DNA is detected. The P. falciparum line cp250, derived from a malarial isolate from Cambodia, (Mu, J., et al. 2010) was added to the panel of lines, Dd2, HB3, 7G8 and GB4 in this study. Laboratory of Assay Development and Screening Technology [ADST] and NIH Chemical Genomics Center [NCGC] Boston University, Chemistry Department, Center for Chemical Methodology and Library Development [CMLD-BU] NIH National Institute of Allergy and Infectious Diseases [NIAID]
ADST Assay Protocol Summary: The 1536-well SYBR Green viability assay was based on the method of Bennett et al (2004) and described previously in 1536-well format (Yuan J., et al. 2009). For screening 3 ul culture medium was dispensed into 1536 well black clear bottom plates (Aurora Biotechnologies) using a Multidrop Combi (Thermo Fisher Scientific Inc.), 23 nL compounds in DMSO were added by a pin transfer (Cleveland, P.H. and Koutz, P.J, 2005) using a pin tool-based delivery system (Kalypsys), and 5 ul of erythrocytes infected with P. falciparum one of five lines (cp250, Dd2, HB3, 7G8 or GB4, 0.3% parasitemia, 2.5% hematocrit final concentration) were added. The plates were incubated at 37C in a humidified incubator in 5% CO2 for 72 h, and 2 ul lysis buffer (20 mM Tris HCl, 10 mM EDTA, 0.16% saponin, 1.6% triton X, 10X SYBR Green I (supplied as 10,000X final concentration by Invitrogen) was added to each well. The plates were mixed for 25 sec with gentle shaking and incubated overnight at room temperature in the dark. The following morning, fluorescence intensity at 485(14) nm excitation and 535(25) nm emission wavelengths was measured on an EnVision (Perkin Elmer) plate reader. Plate reads were normalized relative to the control inhibitor (0.29 uM artemisinin) and vehicle (DMSO) wells present on each plate and then corrected by an algorithm using vehicle-only control plates at the beginning and end of the compound plate stack. References Shah, S. (2010). The Fever: how malaria has ruled humankind for 500,000 years. New York, Sarah Crichton Books. CDC web site, http://www.cdc.gov/malaria/about/biology/index.html Mu, J., Myers, R.A., Jiang, H., Liu, S., Ricklefs, S., Waisberg, M., Chotivanich, K., Wilairatana, P., Krudsood, S., White, N.J., et Plasmodium falciparum genome-wide scans for positive selection, recombination hot spots and resistance to antimalarial drugs Nature Genetics 2010, 42, pp 268-271 Bennett TN, Paguio, M., Gligorijevic, B., Seudieu, C., Kosar, A. D., Davidson, E., and Roepe, P. D. Novel, rapid, and inexpensive cell-based quantification of antimalarial drug efficacy Antimicrobial Agents Chemother. 2004, 48(5): pp 1807-10 Yuan J, Johnson RL, Huang RL, Wichterman J, Jiang HY, Hayton K, Fidock DA, Wellems TE, Inglese J, Austin CP, Su XZ. […]
Potency means the concentration at half of the fitted maximal effect.

Structure (SMILES)	Potency
COc1cccc([C@H]2Oc3ccc(OC)cc3C(=NOC[C@@H](O)COCc3ccco3)[C@H]2O)c1	inactive
C=CCOC(=O)N[C@H](c1ccc2ccccc2c1)[C@H](C)C=CCC(=O)OC	inactive
COC(=O)NC(c1ccccc1)c1c[nH]c2ccc(OC)cc12 (stereo not given)	inactive
CCCC[C@]12Cc3cc(C#N)ccc3[C@H](O1)c1c(c3ccccc3oc1=O)O2	inactive
C#CCN1C(=O)[C@]2(OCCC=C[C@H]2C)c2ccccc21	inactive
CCc1cc2c(nc1CC)CCN(CCC(C)=NOC[C@H]1O[C@H](c3ccccc3)C=C[C@H]1Oc1ccc(OC)cc1)C2	1690 nM (active)
CC(CCN1CCCCc2nc(C)c(C)cc21)=NOC[C@@H](O)[C@H]1O[C@@H]2OC(C)(C)O[C@H]2[C@@H]1O	inactive
COC(=O)CCCC1=CC2=CC(=O)C(C)(OC(=O)c3cccs3)C(=O)C2=CN1CC(C)C (stereo not given)	inactive
COC(=O)C1=C(C(=O)OC)[C@@H]2N(C)c3ccccc3[C@@]23C[C@@H](C(=O)OC)N(C(=O)NCCBr)C3=N1	inactive
COc1ccc(O[C@H]2C=C[C@@H](c3ccccc3)O[C@H]2COC(=O)CCC(C)=NO[C@@H]2O[C@H](COC(C)=O)[C@@H](OC(C)=O)[C@H](OC(C)=O)[C@@H]2OC(C)=O)cc1	inactive
O=C1CCC=C1C(O)CCc1ccccc1 (stereo not given)	inactive
COC(=O)C1=NOC2(C=C(Br)C(OC)=C(Br)C2=O)C1 (stereo not given)	inactive
COC(=O)N[C@H](C(C(=O)OC)=C(C)NCc1ccccc1)c1ccco1	inactive
CC=COC(=O)N[C@@H](c1ccccc1)[C@]1(C(C)=O)CCCC1=O	inactive
C=CCN1C(=O)[C@]2(OCCC=C[C@H]2C)c2ccccc21	inactive
C=CCN1c2ccccc2[C@]23C[C@@H](C(=O)OC)N(C(=O)Nc4ccccc4F)C2=NC(C(=O)OC)=C(C(=O)OC)[C@H]13	inactive
COCCN1C(=O)N[C@@H](c2ccccc2)[C@H](C(C)=O)[C@H]1C	inactive
COC(=O)C1=C(C(=O)OC)[C@@H]2N(C)c3ccccc3[C@@]23CCC(=O)N(CC(C)C)C3=N1	inactive
C=CCOC(=O)C1(C(NC(=O)OC)c2ccccc2)C(=O)Cc2ccccc21 (stereo not given)	inactive
CC(=O)N1C(=O)NC(C)=C(C#N)C1c1ccccc1 (stereo not given)	inactive

Structure (SMILES)	Potency
Cc1ccc(S(=O)(=O)OC[C@@H]2CN3[C@H](c4ccc(Br)cc4)[C@H](C)CC[C@H]3C(=O)O2)cc1	inactive
Cc1ccccc1Nc1oc(-c2ccccc2)nc1-c1ccccc1	1690 nM (active)
COC(=O)c1ccc(CN2C(=O)[C@]3(OCCC=C[C@@H]3C)c3ccccc32)cc1	inactive
COc1ccc(COC(=O)NN=C2C[C@@H](O)[C@@H](O)[C@@H]3[C@H]4C(=O)N(C5CCCCC5)C(=O)[C@@H]4CC[C@@H]23)cc1	inactive
CCCCCCC#C[C@@H]1C=C[C@H](OC(=O)OCC)[C@@H](COC(=O)OCC)O1	inactive
COC(=O)CC=C[C@@H](C)[C@@H](C=NOCC[C@@H]1C=C[C@H](OC(C)=O)[C@@H](COC(C)=O)O1)NS(=O)(=O)c1ccc(C)cc1	inactive
CCN1C(N(C)CCOC)=NC(c2cccc(F)c2)C(C(=O)OC)=C1C (stereo not given)	inactive
C=C(CCN1C=C(C(C)=O)C(c2ccccc2)NC1=O)c1ccc(OC)cc1 (stereo not given)	inactive
COC(=O)N[C@@H](CCc1ccccc1)[C@]1(C(C)=O)CCCC1=O	inactive
COC(=O)C1=C(C)N(Cc2ccccc2)C(=NCCCCO)NC1c1cccc(F)c1 (stereo not given)	inactive
COc1cccc([C@H]2Oc3ccc(OC)cc3C(=NOCC[C@@H]3C=C[C@H](OC(C)=O)[C@@H](COC(C)=O)O3)[C@H]2O)c1	inactive
COC(=O)[C@H](COC(C)(C)C)NC(=O)O[C@H]1C(=O)c2ccc(OC)cc2O[C@@H]1c1ccc2c(c1)OCO2	inactive
CCN1C(=O)N[C@@H](CCc2ccccc2)[C@@H](C(=O)OC)[C@H]1C	inactive
C[C@@H]1C=CCC(=O)OC[C@H](C)C(=O)OC[C@H]2O[C@H]1C=C[C@H]2O	inactive
C=C(C)[C@@H]1CC2=C(OC)C(CC=C(C)C)(CC=C(C)C)C(=O)C(C(=O)c3ccccc3)=C2O1	1690 nM (active)
C[C@@H]1CC2=CCCC2[C@]2(O1)C(=O)Nc1cccc(Br)c12 (stereo not given in full)	inactive
Cc1cc(C)cc(CO[C@H]2C=C[C@@H](c3ccccc3)O[C@H]2CO)c1	inactive
O=C1C=C(c2ccccc2)CCC1	inactive
COC(=O)C1=C(C)N(Cc2ccccc2)C(=NCC(C)C)NC1c1cccc(F)c1 (stereo not given)	inactive
COCCN1C(=O)NC(c2ccccc2)C(C(=O)OC)=C1C (stereo not given)	inactive
